# Inconclusive results are not listed. Values without a mark were called inactive. The source made the active and inactive calls. Calls come from the whole dose curve; as a rule, active = well fitted curve in the direction sought with a large enough effect; inconclusive = small, poorly fitted or top-dose-only effect, or another doubt; inactive = no such curve, though single readings can be large; an effect the other way counts as inactive or inconclusive.
# Tested on: not listed separately
# Experiment: qHTS for Inhibitors of the vitamin D receptor (VDR): Hit Validation using a Texas Red Assay (AID 602201); for activity, negative = inhibition: % is set by controls: 0 for no effect and ±100 for the full control effect
# Details: VDR coregulator binding, Texas Red fluorescence polarization; series mostly up to 57.1 µM; activity, negative = inhibition: at the top concentration
# In short: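 Fluorescence polarization with 1.5 uM VDR-LBD, LG19078 and 7 nM Texas Red (final). After 2 hours at ambient temperature, read at Ex 595 nm/Em 615 nm.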
# Potency is the fitted concentration of half-maximal effect.
Structure (SMILES),Potency,"activity, negative = inhibition [%]"
CCOC(=O)c1c(NS(=O)(=O)c2ccccc2)n(CCCOC)c2nc3ccccc3nc12,3.55 µM (active),
CN1C(=O)NC(=O)/C(=C\C=C\c2ccccc2[N+](=O)[O-])C1=O,,-10.9
O=C(O)CCC(=O)NCCC1=c2ccccc2=N/C1=C\c1c(O)n(Cc2ccc(F)cc2)c(=S)[nH]c1=O,,-3.97
COc1cc(/C=C/[N+](=O)[O-])ccc1O,,-14.9

# Target: Luciferin 4-monooxygenase (Photinus pyralis) (UniProt P08659)
# Experiment: Biochemical firefly luciferase enzyme assay for NPC (AID 624030); note: nearly all actives have a fitted effect of over 70% in size;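 for activity change, negative = inhibition: purified P. pyralis luciferase at 10 nM with luciferin and ATP substrate; 0% = DMSO and -100% = full luciferase inhibition by PTC124 control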
# Details: purified P. pyralis luciferase, luminescence, 5 min; series mostly up to 58.6 µM; activity change, negative = inhibition: at the top concentration
# In short: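 Purified P. pyralis luciferase at 10 nM in 50 mM Tris Acetate (final), luminescence read within 5 minutes of enzyme addition to compounds. Activity normalised to PTC124 versus DMSO; concentration-response curves classed by r2, magnitude and activity.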
# Luciferin 4-monooxygenase (Photinus pyralis), sequence (P08659 whole entry, looked up): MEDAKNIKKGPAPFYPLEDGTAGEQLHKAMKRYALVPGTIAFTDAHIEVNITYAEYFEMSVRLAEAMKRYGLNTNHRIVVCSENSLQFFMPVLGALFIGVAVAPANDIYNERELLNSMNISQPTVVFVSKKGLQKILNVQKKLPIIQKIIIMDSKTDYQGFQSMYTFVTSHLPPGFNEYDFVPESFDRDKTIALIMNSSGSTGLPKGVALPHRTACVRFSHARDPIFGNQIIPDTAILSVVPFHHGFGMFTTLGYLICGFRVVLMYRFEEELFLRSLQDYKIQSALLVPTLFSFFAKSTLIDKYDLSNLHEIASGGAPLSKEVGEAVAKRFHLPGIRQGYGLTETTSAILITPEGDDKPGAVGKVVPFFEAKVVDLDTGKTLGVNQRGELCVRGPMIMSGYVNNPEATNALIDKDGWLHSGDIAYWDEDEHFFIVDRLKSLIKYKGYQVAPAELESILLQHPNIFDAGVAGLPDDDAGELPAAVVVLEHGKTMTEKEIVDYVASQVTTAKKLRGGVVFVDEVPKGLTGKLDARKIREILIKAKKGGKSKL
Structure (SMILES),"activity change, negative = inhibition",Potency
C=C/C=C/CC1=C(C)[C@@H](OC(=O)[C@@H]2[C@@H](/C=C(\C)C(=O)OC)C2(C)C)CC1=O (tested in a mixture with another compound),-6.8%,
CC(C)CC1C(=O)N2CCCC2C2(O)OC(NC(=O)C3CC4c5cccc6[nH]cc(c56)CC4N(C)C3)(C(C)C)C(=O)N12 (stereo not given),-1.5%,
CC(=O)OC1CC(OC2C(O)CC(OC3C(O)CC(O[C@H]4CC[C@]5(C)C6CC[C@]7(C)[C@@H](C8=CC(=O)OC8)[C@@H](O)C[C@]7(O)[C@@H]6CC[C@@H]5C4)OC3C)OC2C)OC(C)C1OC1OC(CO)C(O)C(O)C1O (stereo not given in full),-4.59%,
CCC1CC2CC3c4[nH]c5ccc(OC)cc5c4CCN(C2)C13 (stereo not given),3.73% [at 123 µM],
Cc1ccc2c(c1)[C@]13CCCC[C@@H]1[C@@H](C2)N(C)CC3,2.01%,
COc1ccc2c3c1OC1C(O)C=CC4[C@@H](C2)N(C)CC[C@]314 (stereo not given in full),-3.07% [at 123 µM],
CCc1cc(OC)c(CC(C)N)cc1OC (stereo not given),-0.396% [at 123 µM],
COc1ccc2c3c1OC1C(O)C=CC4[C@@H](C2)NCC[C@]314 (stereo not given in full),-0.56% [at 123 µM],
COc1ccc2c3c1OC1[C@H](O)CCC4[C@@H](C2)N(C)CC[C@]314 (stereo not given in full),1.03% [at 123 µM],
CN[C@H]1C[C@@H](N)[C@H](O)[C@@H](O[C@@H]2O[C@H](CO)[C@H](O)[C@@H]3O[C@]4(O[C@@H]23)O[C@H]([C@@H](N)CO)[C@H](O)[C@@H](O)[C@H]4O)[C@@H]1O,5.77%,
CC1[C@H]2Cc3ccc(O)cc3[C@]1(C)CCN2C (stereo not given in full),-0.801% [at 215 µM],
O=C1OC(c2cc(I)c(O)c(I)c2)(c2cc(I)c(O)c(I)c2)c2ccccc21,,32.2 µM (active)
Clc1ccc([C@H]2CC3CCC2N3)cn1 (stereo not given in full),0.0963% [at 123 µM],
C#C[C@]1(OC(=O)CCCCCC)CC[C@H]2C3CCC4=CC(=O)CC[C@@H]4[C@H]3CC[C@@]21C (stereo not given in full),-3.44%,
CC(C)[C@@]1(NC(=O)[C@H]2C[C@H]3c4cccc5[nH]cc(c45)C[C@@H]3N(C)C2)O[C@]2(O)[C@H]3CCCN3C(=O)CN2C1=O (tested in a mixture with another compound),-1.72%,
C[C@H]1[C@@H]2Cc3ccc(O)cc3[C@]1(C)CCN2CCc1ccccc1,3.58% [at 123 µM],
C=CCC1(C(C)CCC)C(=O)NC(=O)NC1=O (stereo not given),1.62% [at 123 µM],
CCON=C(CC)C1=C(O)CC(c2c(C)cc(C)cc2C)CC1=O (stereo not given),-5.34% [at 123 µM],

Structure (SMILES),"activity change, negative = inhibition",Potency
O=C1[O][Sb-]23[O]C(=O)C([O]2)C2[O][Sb-]4([O]C(=O)C([O]4)C1[O]3)[O]C2=O,-5.84%,
COc1cc(CC(C)N)c(OC)cc1C (stereo not given),0.238% [at 123 µM],
CC1[C@H]2Cc3ccc(O)cc3[C@]1(C)CCN2CCc1ccccc1 (stereo not given in full),7.17% [at 123 µM],
Oc1ccc2c3c1OC1C(O)C=CC4[C@@H](C2)NCC[C@]314 (stereo not given in full),0.631% [at 123 µM],
CN1[C@@H]2CC[C@H]1CC(OC(=O)C(CO)c1ccccc1)C2 (stereo not given in full),0.913%,
CN[C@H](C)Cc1ccccc1,2.93% [at 123 µM],
CC(C)=CCN1CC[C@@]2(C)c3cc(O)ccc3C[C@@H]1C2C (stereo not given in full),-2.43% [at 123 µM],
CCNC(C)Cc1ccc2c(c1)OCO2 (stereo not given),2.81% [at 123 µM],
COC1=CC=C2[C@H]3Cc4ccc(OC)c5c4[C@@]2(CCN3C)C1O5 (stereo not given in full),0.851% [at 123 µM],
O=[N+]([O-])NC1=NCCN1Cc1ccc(Cl)nc1,-3.5%,
C[C@H]1[C@@H]2Cc3ccc(O)cc3[C@]1(C)CCN2C,3.11% [at 288 µM],
CC(=O)Oc1ccc2c3c1OC1C(OC(C)=O)C=CC4[C@@H](C2)N(C)CC[C@]314 (stereo not given in full),0.983% [at 123 µM],
C[N+]1(CCF)[C@@H]2CC[C@@H]1CC(OC(=O)C(O)(c1ccccc1)c1ccccc1)C2 (stereo not given in full),3%,
CCC(=O)OC1[C@@H](N2CCCCC2)C[C@H]2[C@@H]3CC[C@H]4C[C@H](OC(C)=O)[C@@H](N5CCCCC5)C[C@]4(C)[C@H]3CC[C@]12C (stereo not given in full),3.93%,
CN1CC[C@]23c4c5ccc(O)c4OC2C(O)CCC3[C@H]1C5 (stereo not given in full),-0.535% [at 123 µM],
COc1cc(CCN)c(OC)cc1Br,-0.0378% [at 123 µM],
CC[C@H](OC(C)=O)C(C[C@H](C)NC)(c1ccccc1)c1ccccc1,3.4% [at 123 µM],
Cc1c(N)nc([C@@H](CC(N)=O)NC[C@H](N)C(N)=O)nc1C(=O)N[C@H](C(=O)N[C@H](C)[C@H](O)[C@H](C)C(=O)N[C@@H](C(=O)NCCc1nc(-c2nc(C(=O)NCCC[S+](C)C)cs2)cs1)[C@H](C)O)[C@H](O[C@@H]1O[C@@H](CO)[C@@H](O)[C@H](O)[C@@H]1O[C@H]1O[C@H](CO)[C@H](O)[C@H](OC(N)=O)[C@@H]1O)c1cnc[nH]1,-2.86%,

# — PubChem BioAssay (NCATS)
